Most compounds without a hit are left out; they make up all but 4% or so of the library.
D1 ag – Allosteric Agonists of the Human D1 Dopamine Receptor: qHTS; HEK293 T-REx D1 cells, calcium flux, agonist mode; AID 504660, 2011; activation, % at 2 µM; D(1A) dopamine receptor (Homo sapiens), P21728; hit rate 1% among 360,000; also: 0% is about no effect
Target sequence (P21728 whole entry, looked up): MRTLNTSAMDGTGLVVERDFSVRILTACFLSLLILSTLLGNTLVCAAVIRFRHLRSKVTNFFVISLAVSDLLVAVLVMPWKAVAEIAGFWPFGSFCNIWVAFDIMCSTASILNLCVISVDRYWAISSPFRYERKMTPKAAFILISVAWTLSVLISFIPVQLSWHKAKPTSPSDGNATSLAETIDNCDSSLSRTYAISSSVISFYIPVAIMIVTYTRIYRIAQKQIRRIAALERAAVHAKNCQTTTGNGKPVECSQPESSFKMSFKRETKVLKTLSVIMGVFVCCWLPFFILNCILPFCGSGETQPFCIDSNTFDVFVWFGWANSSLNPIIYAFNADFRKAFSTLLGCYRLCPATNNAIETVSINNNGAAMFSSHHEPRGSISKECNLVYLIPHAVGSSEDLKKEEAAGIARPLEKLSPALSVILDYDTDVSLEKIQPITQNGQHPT
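Inducible HEK293 T-REx D1 cells, force-coupled to calcium signalling, were plated at 4000 cells/well with tetracycline and held overnight at 30 C. After no-wash calcium dye loading, compound-evoked calcium rise over 180 s flagged agonists.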
TRHR agonist – qHTS for Small Molecule Agonists and Allosteric Enhancers of Human TRH Receptor: Primary Screen for Agonists; TRHR cells, calcium flux fluo-8, FDSS agonist mode; activation, % at 2 µM; AID 493084, 2011; hit rate 0.18% among 360,000; Thyrotropin-releasing hormone receptor (Homo sapiens), P34981; also: 0% is about no effect
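Fluo-8-loaded TRHR cells; 10 s baseline, compound added, kinetic Ca2+ fluorescence read 1/s, agonist mode.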
D1 antagonist – Antagonist of Human D 1 Dopamine Receptor: qHTS | HEK293 TREx D1 cells, calcium flux, dopamine EC80; hits give low values | activity change, negative = inhibition, % at 10 µM | hit rate 3.2% among 360,000; in the data active = activity change below about -30%; also: % is scaled to controls: 0 for no effect and ±100 for the full control effect
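Cells carrying a force-coupled, tetracycline-inducible human D1 receptor report calcium flux. Each well gets a 10 s baseline, compound with 180 s monitoring, then an EC80 dopamine stimulus with a second 180 s kinetic read.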
TRHR enhancer – qHTS for Small Molecule Agonists and Allosteric Enhancers of Human TRH Receptor: Primary Screen for Enhancers; hit rate 0.66% among 360,000; Thyrotropin-releasing hormone receptor (Homo sapiens), P34981; AID 493056, 2011; TRHR cells, fluo-8 calcium fluorescence, EC20 TRH enhancement; enhancement, % at 2 µM; in the data active = enhancement above about 30%; also: 0% is about no effect
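TRHR-expressing cells loaded with fluo-8 calcium dye were read kinetically (ex 480/em 530) during compound addition, then stimulated with an EC20 of TRH (10 nM final). Enhancement of the Gq-mediated intracellular calcium response was scored.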
Glioma ERSR ind – qHTS for Inducers of the Endoplasmic Reticulum Stress Response (ERSR) in Human Glioma: qHTS. U87-MG GRP78 promoter luciferase reporter, 16 h. Potency, µM, without a hit: at the top dose activation, hits mostly activators. hit rate 0.02% among 420,000; active = well fitted activation curve with a large enough effect; also: potency is read from the fitted curve at half-maximal effect; series mostly up to about 76 µM; % of control where 0% means no effect; nearly all actives have a fitted effect of over 35% in size
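ERSR induction read as luciferase luminescence (Bright-Glo, 10 min at room temperature) in stably transfected human U87-MG glioma cells exposed to compounds for 16 h, using GRP78 as sensor.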
D1 potentiator – Potentiators of Human D1 Dopamine Receptor: qHTS. D(1A) dopamine receptor (Homo sapiens), P21728. HEK293 TREx D1 cells, calcium flux, dopamine EC20 potentiation. potentiation, % at 10 µM. hit rate 0.036% among 360,000. AID 504651, 2011; in the data active = potentiation above about 30%; also: 0% is about no effect
* hit, by the source's call; u = inconclusive; x = not tested or not shown. Rule as the data show it, unless noted: active = activation above about 30%; inactive = the rest.

SMILES | D1 ag | TRHR agonist | D1 antagonist | TRHR enhancer | Glioma ERSR ind | D1 potentiator
CC(=O)c1ccc(NC(=O)Cn2nc(C(F)(F)F)c3c2CCCC3)cc1 | 11.3 | 0.7 | -0.7 | 12.3 | 1.2% | -5.2
CCCCCc1n[nH]c2c1CCCC2 | 0.3 | -0.5 | -4.0 | -1.4 | 2.5% | -2.8
OC(COCC1COc2ccccc2O1)CN1CCc2ccccc2C1 (configuration not stated) | 32.9* | -0.6 | -17.3 | 1.8 | u | -10.2
Cc1cc(O)cc(O)c1C(=O)Cc1ccccc1 | 8.2 | 0.2 | -12.3 | -1.0 | 0.3% | -7.4
COc1cc(OC)c2c(-c3ccccc3)cc(=O)oc2c1C(CC(=O)N1CCOCC1)c1ccc2c(c1)OCO2 (configuration not stated) | 4.6 | -0.3 | -60.4* | 7.3 | -3.5% | -4.8
CCc1cccc(NC(=O)Cn2ccn3nc(-c4ccc(OC)c(OC)c4)cc3c2=O)c1 | -0.6 | 0.0 | -7.5 | 1.3 | x | 0.0
O=S(=O)(Cc1cc(-c2ccccc2Cl)no1)c1ccccc1 | 37.2* | 0.4 | -20.8 | 20.0 | 5.1% | -9.0
O=C(CN1C(=O)c2ccccc2C1=O)NC1CCCCC1 | 1.6 | -1.2 | -19.9 | -2.0 | -6.9% | 0.1
N#CN1CCC(N[S+](=O)([O-])c2cccc(F)c2)CC1 | 1.5 | -1.1 | -19.8 | 5.7 | x | 13.4
CC(=O)N1CCCc2cc(S(=O)(=O)N3CCCC(C(=O)Nc4cccc(Cl)c4C)C3)ccc21 (configuration not stated) | 1.6 | 0.2 | -44.1* | -14.6 | -1.8% | -5.2
COc1ccc(/C=C/C(=O)NCCOc2ccc(C)cc2)cc1 | 4.8 | 0.0 | 60.3 | 1.7 | -3.3% | -2.5
CCCc1ccc(C#N)c(SC2CC(=O)N(c3ccc(OC)cc3)C2=O)n1 (configuration not stated) | 12.7 | -0.4 | -45.0* | 7.9 | -2.2% | -2.0
CSc1nnc(-c2ccc(Br)s2)n1C | 1.8 | -2.3 | 0.9 | 2.2 | 2.2% | 0.5
O=C(COc1ccccc1C(=O)O)NC1CCCc2ccccc21 (configuration not stated) | 0.8 | 1.1 | -16.6 | -5.6 | -4.7% | -7.8
O=C(O)c1ccc(Sc2ccccn2)c([N+](=O)[O-])c1 | 2.2 | 0.0 | -4.4 | 21.8 | -4.6% | 3.1
Cc1ccc(C(=O)Nc2ccc(N3CCOCC3)cc2N2CCOCC2)cc1 | 2.3 | -0.2 | -68.9* | 0.0 | -3.0% | -18.7
Fc1cc(F)c(C2SCCN2C(=S)Nc2cccc(C(F)(F)F)c2)c(F)c1 (configuration not stated) | 77.4* | 15.6 | 0.2 | -19.8 | 4.8% | -3.8
CCNC(=S)Nc1cccc(NC(=O)c2ccccc2O)c1 | 0.9 | 0.1 | -35.8* | -8.7 | -3.5% | -3.2
CC(C)COc1ccc(C(=O)NCC2OCCc3ccccc32)cc1 (configuration not stated) | 1.6 | 0.6 | -31.0* | -5.0 | 2.3% | -1.3
Cc1sc2ncnc(NC3CCN(Cc4ccccc4)CC3)c2c1C | 7.9 | 0.0 | -53.1* | 0.1 | -5.6% | -16.5
C=Cc1ccc(Cn2c(=O)n(C)c(=O)c3sccc32)cc1 | 15.7 | -1.7 | -34.3* | -6.8 | -3.0% | -1.9
CC(C)c1ccc(NC(=O)CCCN2C(=O)NC(C)(C)C2=O)cc1 | -0.1 | 0.1 | -52.9* | 4.1 | -3.9% | -3.7
CC1CCCCC12NC(=O)N(CC(=O)Nc1cccc(S(=O)(=O)N3CCCCC3)c1)C2=O (configuration not stated) | 2.0 | -0.1 | -52.9* | 0.3 | -4.9% | 1.3
CCOC(=O)c1c(-c2cccc([N+](=O)[O-])c2)csc1NC(=O)CCCOc1ccccc1 | 17.7 | 1.6 | 0.3 | -0.5 | -1.8% | -3.4
Cc1ccc(C)n1-c1ccc(C(=O)N/N=C/c2ccncc2)cc1 | 2.2 | -0.7 | -16.9 | -6.4 | -3.7% | -10.4
SMILES | D1 ag | TRHR agonist | D1 antagonist | TRHR enhancer | Glioma ERSR ind | D1 potentiator
O=C(Oc1ccc2ccccc2c1)C1CCC1 | 7.0 | -0.8 | -8.4 | -3.3 | -2.1% | -3.6
OC(COc1ccc(Br)cc1)CN1CCC(Cc2ccccc2)CC1 (configuration not stated) | 18.1 | 2.0 | -42.9* | 9.3 | -0.6% | -10.6
O=C(/C=C/c1cccs1)Nc1ccncc1 | -0.2 | -0.5 | -2.0 | 8.3 | -0.9% | -2.8
CC1(C)CC(O)C(C)(C)N1O (configuration not stated) | 36.5* | 0.4 | 168.5 | -4.9 | 0.3% | 0.1
CCOc1ccc(-n2nc3c(=O)[nH]nc(C)c3c2C)cc1 | 0.3 | -0.4 | -59.8* | 0.6 | -5.8% | -0.4
Cc1ccc(O)c(C(=O)c2cnc3c(c2)c(C)nn3-c2ccccc2)c1 | 4.9 | 0.1 | 10.1 | 3.4 | -4.6% | 0.8
CC(=O)c1cccc(NC(=O)Nc2cc3c(cc2N2CCCC2)n(C)c(=O)n3C)c1 | 1.8 | 1.5 | 1.9 | -3.9 | -2.0% | -2.5
O=C1c2ccccc2C(Nc2ccccc2F)N1c1cccnc1 (configuration not stated) | 0.0 | 0.3 | -34.8* | -1.1 | -4.3% | x
COc1ccc(CCNC(=O)C2(C)CCC(=O)N2Cc2ccc(F)cc2Cl)cc1OC (configuration not stated) | 0.3 | -0.5 | -32.6* | -1.4 | -7.3% | -2.4
CCOC(=O)c1ccc(NC(=O)c2c(O)c3ccccc3n(C)c2=O)cc1 | -0.8 | -0.2 | -72.9* | 9.4 | x | -4.1
Cc1ccc(/C=C2/NC(=O)N(Cc3ccccc3)C2=O)s1 | 28.5 | -2.8 | -39.7* | -2.5 | 5.8% | -1.3
O=C(N/N=C/c1ccc(OC(=O)c2cccs2)cc1)c1ccccn1 | 2.5 | -0.1 | 5.5 | 7.1 | -1.6% | 0.2
Cc1ccc(C(=O)N2CCN3C(=O)c4ccccc4C23c2ccccc2)cc1 (configuration not stated) | 2.3 | -0.3 | -37.9* | -3.2 | 1.2% | -3.0
CC(C)(C#CC(O)(c1ccccc1)c1ccccc1)N1CCCCC1 | 2.7 | 1.0 | 3.5 | -5.3 | -5.9% | -2.2
Cc1ccc(S(=O)(=O)CCC(=O)N(C)C2CCCCC2)cc1 | -0.3 | 0.3 | -41.8* | 5.4 | -0.8% | -2.8
CCOc1ccccc1N1CCN(C(=O)NC(C)c2ccc(F)c(F)c2)CC1 (configuration not stated) | 3.0 | -1.7 | 1.5 | -1.1 | -4.2% | -3.8
Cc1ccc(-n2c(C)nc3c(cnn3-c3ccc(C)c(C)c3)c2=O)cc1C | 0.2 | -0.1 | 5.8 | -2.1 | -1.0% | 1.2
Cc1ccccc1OCC(O)Cn1c(N2CCN(c3ccccc3)CC2)nc2c1c(=O)[nH]c(=O)n2C (configuration not stated) | 0.6 | -1.5 | 4.0 | 10.8 | -3.2% | 1.6
OC(CN1CCCCC1)Cn1c2ccccc2c2cc(Br)ccc21 (configuration not stated) | 44.5* | 2.3 | -62.9* | -3.0 | -7.9% | -5.0
Oc1cc2cc(CCN3CCN(c4nsc5ccccc45)CC3)c(Cl)cc2[nH]1 | x | x | x | x | -5.7% | x

High-throughput results (PubChem)
